According to PubChem BioAssay (Tox21):
Several values for one entry are separate records, joined by “and”; a condition that tells them apart may be missing. Identical values can stand only once. Results filed as inconclusive are left out. Where a call stands in place of a potency, no number is given. A number with no mark means an inactive call. Activity calls are given as the source filed them. Calls come from the whole dose curve; as a rule, active = well fitted cell-killing curve with a large enough effect in the repeat runs; inconclusive = weak or mixed curves, or effect the other way; inactive = flat fitted curve, though single readings scatter.

Assay: Nuclear factor erythroid 2-related factor 2/antioxidant responsive element (Nrf2/ARE) small molecule agonists: qHTS cell viability counter screen in human keratinocytes (AID 1919968); note: nearly all actives have a fitted effect of over 55% in size
Conditions: KeratinoSens HaCaT ARE cells viability, CellTiter-Fluor, 24 h; series mostly up to 92.4 µM
In short: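 Stably transfected HaCaT (KeratinoSens), 1,500/well. Test agents in DMSO were applied for 23 h, 37 C/5% CO2. CellTiter-Fluor was incubated 1 h before the fluorescence read.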
Potency is the fitted concentration of half-maximal effect.

Compound	Potency	activity change, negative = cytotoxicity
CCC(O)CO (configuration not stated)	inactive	–
CC(=O)Oc1ccccc1C(=O)Nc1ncc([N+](=O)[O-])s1	55.6 µM (active)	–
COC(=O)c1cc(Cl)ccc1NS(=O)(=O)C(F)(F)F	inactive	–
O	inactive	–
CCCOCCC	inactive	–
COc1cccc2c1C(=O)c1c(O)c3c(c(O)c1C2=O)C[C@@](O)(C(C)=O)C[C@@H]3O[C@H]1C[C@H](N)[C@H](O)[C@H](C)O1	6.15 µM (active) and 2.37 µM (active)	–
CC(C)NCC(O)COc1cccc2ccccc12 (configuration not stated)	inactive	–
CCCCCCCC/C=C\CCCCCCCC(=O)OCCCC	–	4.3% [at 19 µM]
O=P(O)(O)O	inactive	–
Cc1ccc(Nc2ccc(O)c3c2C(=O)c2ccccc2C3=O)cc1	inactive	–
Cc1ccc(C)cc1	inactive	–
CCCCC(CC)COCCC#N (configuration not stated)	inactive	–
